Source: PubChem BioAssay (NCI)
About 83,000 compounds went through this panel and 20% of them were active in at least one assay; those are over-represented in the sample as a whole.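 Cells were grown in 96-well plates and exposed to the test compound at a single concentration for 48 hours; results are reported as percent growth, with values below 10 considered active.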 A number with no mark means an inactive call. Calls of active or inactive are those of the source.

What follows are molecules tested on NCI/ADR-RES ovarian (assay: NCI-60 one-dose screen, 48 h (100 = growth as untreated, 0 = no growth, -100 = all killed)). Details: 100 µM.

| Compound | growth |
| --- | --- |
| CN(C)C(=O)c1ccc(SC(=S)NCc2ccccc2)cc1 | 2.6% (active) |
| COc1ccc(-c2cscc2N)cc1 | 78.1% |
| O=C(Nc1c(Cl)cccc1Cl)Oc1cccc2cccnc12 | 3.5% (active) |
| O=C(Nc1cccc(Br)c1)Oc1cccc2cccnc12 | 4.89% (active) |
| O=C(O)c1c(Cl)c(Cl)c(Cl)c(Cl)c1-c1c2cc(I)c(=O)c(I)c-2oc2c(I)c(O)c(I)cc12 | 10.7% |
